Laboratory results published in the supplement of paper PMC9262897, “Low-cost anti-mycobacterial drug discovery using engineered E. coli” (Nature Communications, 2022).
Where a name gives a salt, the structure may show the parent alone. ± gives the standard deviation of the averaged measurements.

Key:
Experiment in all cases: growth (OD600 after 10 h); higher = more growth (less inhibition)
[1] = tested on: E. coli TESEC Alr+ wild-type control; details: compound 0.1 mM; raw OD600 reference: median of DMSO wells 0.241, cell-free background 0.041
Method: (§1)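 TESEC Mtb Alr E. coli, or the Alr+ wild-type control, in 384-well plates with Prestwick library compounds at 0.1 mM and 1% DMSO, across arabinose induction levels of 1E3 to 1E7 nM. Growth is read as OD600 after 10 h at 37 °C in triplicate biological replicates.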

[2] = tested on: E. coli TESEC Mtb Alr; details: compound 0.1 mM
Method: as §1

[3] = tested on: E. coli TESEC Mtb Asd; details: compound 0.1 mM
Method: (§2)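 TESEC E. coli strains in which the native enzyme is deleted and replaced by arabinose-inducible Mtb Asd, DapB, CysH or TrpD, each grown in its selective medium. Strains were screened against the Prestwick library at 0.1 mM and 1% DMSO in 384-well format at low and high arabinose induction. Growth is read as OD600 after 10 h in triplicate.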

[4] = tested on: E. coli TESEC Mtb DapB; details: compound 0.1 mM
Method: as §2

[5] = tested on: E. coli TESEC Alr+ wild-type control; details: compound 0.1 mM; raw OD600 reference: median of DMSO wells 0.49, cell-free background 0.052
Method: (§3)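 TESEC Mtb Alr E. coli (ΔaraC ΔtolC ΔentC Δalr ΔdadX, arabinose-inducible Mtb Alr) or the Alr+ wild-type control strain, grown in defined M9-fructose medium without D-alanine in 96-well plates with Prestwick library compounds at 0.1 mM and 1% DMSO. Low Alr induction is 0.1 µM arabinose and high induction is 10 mM arabinose.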

[6] = tested on: E. coli TESEC Mtb Alr; details: compound 0.1 mM; remark: listed apart in the source
Method: as §3

[7] = arabinose 1000 nM, raw OD600 reference: median of DMSO wells 0.294, cell-free background 0.041
[8] = arabinose 10000 nM, raw OD600 reference: median of DMSO wells 0.264, cell-free background 0.041
[9] = arabinose 100000 nM, raw OD600 reference: median of DMSO wells 0.201, cell-free background 0.041
[10] = arabinose 1000000 nM, raw OD600 reference: median of DMSO wells 0.193, cell-free background 0.041
[11] = arabinose 10000000 nM, raw OD600 reference: median of DMSO wells 0.146, cell-free background 0.041
[12] = arabinose induction (level): High, raw OD600 reference: median of DMSO wells 0.331, cell-free background 0.041
[13] = arabinose induction (level): Low, raw OD600 reference: median of DMSO wells 0.417, cell-free background 0.041
[14] = arabinose induction (level): High, raw OD600 reference: median of DMSO wells […], cell-free background 0.041
[15] = arabinose induction (level): Low, raw OD600 reference: median of DMSO wells 0.227, cell-free background 0.041
[16] = arabinose 100 nM, raw OD600 reference: median of DMSO wells 0.413, cell-free background 0.052
[17] = arabinose 10000000 nM, raw OD600 reference: median of DMSO wells […], cell-free background 0.052

Compound	growth [1]	growth [2, 7]	growth [2, 8]	growth [2, 9]	growth [2, 10]	growth [2, 11]	growth [3, 12]	growth [3, 13]	growth [4, 14]	growth [4, 15]	growth [5]	growth [6, 16]	growth [6, 17]
CCN1CCCC1CNC(=O)c1cc(S(N)(=O)=O)ccc1OC (stereo not drawn) [Sulpiride]	0.2503 ± 0.0019	0.291 ± 0.012	0.248 ± 0.0039	0.198 ± 0.02	0.174 ± 0.0021	0.147 ± 0.0072	0.309 ± 0.099	0.423 ± 0.023	0.221 ± 0.037	0.253 ± 0.024	0.525 ± 0.011	0.419 ± 0.0074	0.35 ± 0.017
CN(C)CCCO[C@@H]1[C@H]2OC(C)(C)O[C@H]2O[C@@H]1[C@H](O)CO [Amiprilose hydrochloride]	0.23 ± 0.012	0.304 ± 0.024	0.262 ± 0.0085	0.196 ± 0.0086	0.185 ± 0.0074	0.137 ± 0.003	0.411 ± 0.073	0.385 ± 0.076	0.199 ± 0.017	0.269 ± 0.046	0.613 ± 0.04	0.405 ± 0.013	0.337 ± 0.022
CCC(=O)[C@@]1(C)[C@H](C)C[C@H]2[C@@H]3CCC4=CC(=O)C=C[C@]4(C)[C@H]3[C@@H](O)C[C@@]21C [Rimexolone]	0.216 ± 0.0076	0.275 ± 0.019	0.248 ± 0.0084	0.139 ± 0.005	0.148 ± 0.0067	0.132 ± 0.0029	0.203 ± 0.03	0.41 ± 0.047	0.197 ± 0.0062	0.209 ± 0.026	0.459 ± 0.021	0.414 ± 0.019	0.365 ± 0.038
O=C(NCCO[N+](=O)[O-])c1cccnc1 [Nicorandil]	0.2587 ± 0.0024	0.3 ± 0.021	0.286 ± 0.0046	0.208 ± 0.025	0.213 ± 0.0045	0.153 ± 0.0067	0.362 ± 0.039	0.377 ± 0.057	0.191 ± 0.0086	0.209 ± 0.023	0.481 ± 0.072	0.4153 ± 0.002	0.3332 ± 0.001
OCCN1CCN(CCCN2c3ccccc3Sc3ccc(C(F)(F)F)cc32)CC1 [Fluphenazine dihydrochloride]	0.0421 ± 0.0038	0.041 ± 0.0026	0.0391	0.03987 ± 0.00021	0.03867 ± 0.00012	0.0405 ± 0.00052	0.0496 ± 0.00091	0.0515 ± 0.0021	0.0483 ± 0.00055	0.15 ± 0.1	0.04827 ± 0.00025	0.286 ± 0.21	0.0529 ± 0.00081
CC(=O)O[C@H]1C[C@@H]2CC[C@@H]3[C@H](CC[C@@]4(C)[C@H]3C[C@H]([N+]3(C)CCCCC3)[C@@H]4OC(C)=O)[C@@]2(C)C[C@@H]1N1CCCCC1 [Vecuronium bromide]	0.0818 ± 0.00093	0.0791 ± 0.0015	0.0482 ± 0.00074	0.07643 ± 0.00021	0.0518 ± 0.0023	0.07727 ± 0.00072	0.136 ± 0.0039	0.124 ± 0.0035	0.172 ± 0.019	0.216 ± 0.022	0.23 ± 0.013	0.396 ± 0.0098	0.0791 ± 0.0096
CNC1(C)C2CCC(C2)C1(C)C (stereo not drawn) [Mecamylamine hydrochloride]	0.242 ± 0.006	0.307 ± 0.0084	0.293 ± 0.0071	0.214 ± 0.034	0.185 ± 0.016	0.156 ± 0.0054	0.266 ± 0.078	0.304 ± 0.093	0.187 ± 0.018	0.238 ± 0.012	0.462 ± 0.03	0.433 ± 0.0029	0.312 ± 0.02
Nc1cc(-c2ccncc2)c[nH]c1=O [Amrinone]	0.237 ± 0.0081	0.308 ± 0.015	0.277 ± 0.017	0.193 ± 0.012	0.188 ± 0.0077	0.162 ± 0.008	0.463 ± 0.012	0.385 ± 0.074	0.206 ± 0.0051	0.271 ± 0.011	0.446 ± 0.027	0.38 ± 0.043	0.362 ± 0.026
COc1cc2c(cc1OC)C(=O)C(CC1CCN(Cc3ccccc3)CC1)C2 (stereo not drawn) [Donepezil hydrochloride]	0.168 ± 0.0034	0.251 ± 0.0063	0.259 ± 0.0054	0.158 ± 0.0035	0.174 ± 0.013	0.142 ± 0.0099	0.234 ± 0.039	0.4033 ± 0.0016	0.167 ± 0.021	0.199 ± 0.039	0.56 ± 0.055	0.404 ± 0.011	0.325 ± 0.0069
CC(C)c1ccc2oc3nc(N)c(C(=O)O)cc3c(=O)c2c1 [Amlexanox]	0.158 ± 0.003	0.157 ± 0.015	0.307 ± 0.0078	0.157 ± 0.0046	0.248 ± 0.024	0.166 ± 0.011	0.3928 ± 0.003	0.23 ± 0.056	0.197 ± 0.0066	0.206 ± 0.036	0.416 ± 0.015	0.0761 ± 0.019	0.279 ± 0.018
CC(=O)OCC(=O)NCCCOc1cccc(CN2CCCCC2)c1 [Roxatidine Acetate HCl]	0.241 ± 0.013	0.302 ± 0.0074	0.265 ± 0.008	0.212 ± 0.024	0.186 ± 0.0084	0.139 ± 0.0026	0.29 ± 0.046	0.389 ± 0.023	0.185 ± 0.016	0.186 ± 0.0097	0.673 ± 0.062	0.408 ± 0.0076	0.3569 ± 0.0035
NC[C@H]1CC[C@H](C(=O)O)CC1 [Tranexamic acid]	0.254 ± 0.0017	0.293 ± 0.0074	0.282 ± 0.0046	0.215 ± 0.031	0.186 ± 0.002	0.141 ± 0.0029	0.381 ± 0.056	0.446 ± 0.026	0.188 ± 0.011	0.214 ± 0.018	0.456 ± 0.04	0.411 ± 0.0076	0.349 ± 0.0049
COc1ccc2c3c1O[C@H]1C[C@@H](O)C=C[C@@]31CCN(C)C2 [Galanthamine hydrobromide]	0.249 ± 0.0042	0.291 ± 0.0095	0.245 ± 0.0045	0.218 ± 0.014	0.161 ± 0.0075	0.1382 ± 0.00072	0.229 ± 0.0098	0.376 ± 0.094	0.186 ± 0.012	0.195 ± 0.016	0.459 ± 0.04	0.409 ± 0.01	0.34 ± 0.022
CCN[C@H]1CN(CCCOC)S(=O)(=O)c2sc(S(N)(=O)=O)cc21 [Brinzolamide]	0.248 ± 0.012	0.282 ± 0.017	0.261 ± 0.0091	0.219 ± 0.03	0.182 ± 0.0056	0.135 ± 0.0031	0.259 ± 0.085	0.385 ± 0.11	0.202 ± 0.013	0.215 ± 0.011	0.579 ± 0.098	0.405 ± 0.0097	0.3104 ± 0.0022
C[C@]12CC[C@H]3C(=CCc4cc(O)ccc43)[C@@H]1CCC2=O [Equilin]	0.126 ± 0.0019	0.17 ± 0.0095	0.226 ± 0.0079	0.154 ± 0.0054	0.0878 ± 0.0015	0.125 ± 0.0018	0.159 ± 0.0023	0.258 ± 0.044	0.174 ± 0.0089	0.183 ± 0.017	0.424 ± 0.0094	0.388 ± 0.0096	0.163 ± 0.0075
CC(C)(C)NC[C@H](O)COc1cccc2c1CCCC2=O [(-) -Levobunolol hydrochloride]	0.227 ± 0.022	0.295 ± 0.0092	0.253 ± 0.0095	0.189 ± 0.0065	0.1733 ± 0.0014	0.141 ± 0.0056	0.401 ± 0.085	0.428 ± 0.059	0.203 ± 0.0036	0.221 ± 0.019	0.613 ± 0.048	0.403 ± 0.013	0.334 ± 0.0023
